EWS-Fli inh: blocks EWS/Fli oncoprotein-driven transcription; 350,000 tested, 0.67% active; AID 651661; A673 NR0B1-luciferase reporter, viability-normalised; inhibition, % at 12.6 µM;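 active means mean inhibition of at least 50% after viability correction, with every replicate also passing that limit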;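 further: firefly luciferase signal divided by Alamar Blue viability fluorescence both relative to DMSO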
TRPM1 prom inh: inhibitors of MITF-driven TRPM1 promoter in melanoma cells | SK-MEL-5 TRPM1 promoter luciferase, 24 h | inhibition, % at 12.5 µM | 330,000 tested, 0.83% active;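 active means mean inhibition across replicates of 60% or more, whatever share of single replicates reaches that level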
Shn3 3UTR inh: reduces Shn3 3'UTR luciferase signal in osteoblasts. Clone20 osteoblast Shn3 3'UTR firefly luciferase, 24 h. inhibition, % at 12.5 µM. 360,000 tested, 0.52% active;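 active means mean inhibition of at least 75% with every replicate also reaching 75%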;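 further: 0% = median of neutral control wells and 100% = pilot-screen positive control compound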
ABHD5-PLIN5 inh: ABHD5-PLIN5 protein interaction inhibition. 360,000 tested, 0.78% active. inhibition, % at 4 µM. Q00G26+Q8WTS1. Split G. princeps luciferase complementation, luminescence, 4 h. AID 602281;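 active means inhibition above the mean inhibition across every tested compound plus 3 SD, cut at about 22% in these data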;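 further: 0% = DMSO only wells and the 100% control is not disclosed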
Target sequence (Q00G26 whole entry, looked up): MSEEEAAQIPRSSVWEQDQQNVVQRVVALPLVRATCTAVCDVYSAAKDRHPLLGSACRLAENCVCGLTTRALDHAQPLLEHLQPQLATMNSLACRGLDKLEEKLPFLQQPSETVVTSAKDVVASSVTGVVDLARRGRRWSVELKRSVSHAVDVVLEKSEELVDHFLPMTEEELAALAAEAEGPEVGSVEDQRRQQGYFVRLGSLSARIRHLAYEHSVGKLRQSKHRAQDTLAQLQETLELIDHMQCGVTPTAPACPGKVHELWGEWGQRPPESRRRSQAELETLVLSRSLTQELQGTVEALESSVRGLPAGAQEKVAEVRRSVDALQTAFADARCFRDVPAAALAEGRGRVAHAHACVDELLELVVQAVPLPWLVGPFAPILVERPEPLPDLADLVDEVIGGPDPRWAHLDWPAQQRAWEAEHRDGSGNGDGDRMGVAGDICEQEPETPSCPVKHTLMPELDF
Target sequence (Q8WTS1 whole entry, looked up): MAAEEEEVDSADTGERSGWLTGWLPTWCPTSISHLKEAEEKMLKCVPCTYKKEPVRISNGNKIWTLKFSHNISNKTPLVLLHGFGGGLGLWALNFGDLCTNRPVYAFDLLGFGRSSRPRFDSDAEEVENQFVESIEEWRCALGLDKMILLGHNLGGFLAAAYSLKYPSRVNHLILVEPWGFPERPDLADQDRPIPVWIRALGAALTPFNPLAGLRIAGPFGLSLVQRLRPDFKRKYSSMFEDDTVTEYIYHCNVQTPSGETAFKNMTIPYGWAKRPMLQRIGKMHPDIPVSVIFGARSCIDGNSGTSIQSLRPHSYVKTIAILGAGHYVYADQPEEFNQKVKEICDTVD
Peg3 promoter: inhibitors of Peg3 promoter | AID 588405 | 360,000 tested, 1.7% active | inhibition, % at 20 µM | HeLa PEG-Prom luciferase reporter, luminescence, overnight;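 active means inhibition of at least 50% at 20 µM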
PAX8 reporter: lowers PAX8-driven luciferase in RMG-I cells; 360,000 tested, 1.2% active; inhibition, % at 12.6 µM; RMG-I TPO-luciferase reporter, SteadyGlo, 24 h; AID 652154;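 active means mean replicate inhibition at least 60% with every replicate also reaching 60%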;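 further: luciferase light reporting Pax8 driven TPO promoter activity; plate controls were median of neutral control wells for no effect and mitoxantrone controls for full effect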
Numbers without * were called inactive; ? = inconclusive; nt = no result shown. An excerpt weighted towards active compounds, which were near 3% of everything screened.

SMILES	EWS-Fli inh	TRPM1 prom inh	Shn3 3UTR inh	ABHD5-PLIN5 inh	Peg3 promoter	PAX8 reporter
Cc1cccc(Nc2nc(N)c([N+](=O)[O-])c(N3CCCC(C)C3)n2)c1 (stereo not given)	nt	4	37	-10	55*	47
O=[N+]([O-])c1ccc2c(c1)Cc1cc(F)ccc1-2	-12	12	2	0	-8	-25
CN(C)CCN(C)Cc1ccccc1Sc1cccc2ccccc12	6	44	11	21	102*	27
COc1cc(Nc2nc(-c3ccccc3)c3cc(C)ccc3n2)cc(OC)c1OC	nt	11	84*	-2	12	nt
CC(C)(C)C(=O)Nc1cc(S(=O)(=O)N2CCCCC2)ccc1N1CCCCC1	1	25	84*	-3	35	14
O=C(Nc1ccccn1)c1ccc(-c2ccccc2)cc1	73*	13	13	-5	1	-1
COc1cccc(CN2CCCCN3[C@H](CO)[C@@H](c4ccc(C#Cc5cccnc5)cc4)[C@H]3C2)c1	69*	nt	nt	nt	nt	21
BrC(=C\c1ccccc1)/C=N/Nc1ccc2nncn2n1	-3	1	-36	11	-44	-4
Cc1cc(Sc2nnc(/N=C/N(C)C)s2)c2ccccc2n1	5	35	-10	18	14	85*
CCOc1cc(NCc2ccccc2)c2ncn(C(C)C)c2c1	2	0	3	-7	22	77*
Cc1ccc(O)c(Cc2cc(C)cc(Cc3cc(C)ccc3O)c2O)c1	7	nt	13	-15	56*	10
CN1CCN(c2ccc(-c3cccc(NC(=O)COc4ccc(Cl)cc4)c3)nn2)CC1	0	-66	-100	7	-161	-42
CC(=O)Nc1ccc(C=NN=C2c3ccccc3-c3ccccc32)cc1	-6	0	26	11	74*	-10
COCC(=O)N1C[C@H](C)[C@H](OC)CN(C)C(=O)c2ccc(NC(=O)NC(C)C)cc2OC[C@@H]1C	10	nt	nt	nt	nt	nt
O=C(NCc1ccccc1)C(c1cc2ccccc2o1)n1c(=O)c(-c2ccccc2)nc2ccccc21 (stereo not given)	-42	nt	nt	4	nt	30
CCCC(=O)NC(c1ccccc1Cl)c1c(O)ccc2ccccc12 (stereo not given)	nt	5	-2	6	33	0
COc1ccccc1S(=O)(=O)N(C)C[C@H]1Oc2cc(C#CCC(C)C)ccc2S(=O)(=O)N([C@@H](C)CO)C[C@@H]1C	16	nt	nt	nt	nt	nt
C[C@H]1CN([C@@H](C)CO)C(=O)Cc2cc(NC(=O)C3CC3)ccc2O[C@@H]1CN(C)Cc1ccc(-c2ccccc2)cc1	-7	nt	nt	nt	nt	103*
CN(Cc1ccco1)c1ncnc2ccc(-c3ccc4c(ccn4C)c3)cc12	67*	28	2	13	-26	16
C[C@H]1CN([C@@H](C)CO)C(=O)c2cc(NC(=O)CCCN(C)C)ccc2O[C@H]1CN(C)C(=O)Nc1ccc2c(c1)OCO2	nt	nt	nt	nt	nt	-10
C/C(=N\N=C(N)N)c1cc(Cl)ccc1Cl	8	11	32	-4	7	7
COc1ccc(-c2c[n+](CC(=O)N3c4ccccc4Sc4ccccc43)c3n2CCC3)cc1	3	21	12	12	6	76*
CC1=Nc2cc(C(=O)NCCCOC(C)C)ccc2Sc2ccc(C)cc21	59*	38	8	7	-18	28
O=C(NN=Cc1c(O)ccc2ccccc12)c1ccc2c(c1)OCO2	21	?	89*	2	15	12
COc1ccc(C(CC(=O)c2ccc(C)cc2)Sc2ccccc2N)cc1 (stereo not given)	-2	nt	-71	-4	-189	-72
SMILES	EWS-Fli inh	TRPM1 prom inh	Shn3 3UTR inh	ABHD5-PLIN5 inh	Peg3 promoter	PAX8 reporter
COc1ccccc1CNC(=O)C[C@H]1C[C@H]2c3cc(NS(C)(=O)=O)ccc3O[C@H]2[C@H](CO)O1	0	nt	nt	nt	nt	-1
CC(C)C(=O)Nc1ccc2c(c1)C(=O)N(C)[C@H]1CC[C@@H](CC(=O)NC3CCCC3)O[C@@H]1CO2	10	nt	nt	nt	nt	-1
Cc1cc([N+](=O)[O-])nn1CCCC(=O)Nc1sc2c(c1C(N)=O)CCC(C)C2 (stereo not given)	-4	2	3	4	13	97*
O=C(Cc1ccc(N2CCNC2=O)cc1)N1CCCC(Nc2cccc(F)c2)C1 (stereo not given)	55*	32	27	5	13	16
O=C(Nc1cccc(S(=O)(=O)NCc2ccco2)c1)c1cc(-c2ccc(F)cc2)nc2ccccc12	-8	2	0	-3	27	10
CCCNC(=O)NC[C@H]1[C@H](c2ccc(C3=CCCC3)cc2)[C@@H](CO)N1C(C)=O	9	nt	nt	nt	nt	-5
COc1cccc(CNC(=O)C[C@@H]2CC[C@@H](NC(=O)C3CC3)[C@@H](CO)O2)c1	2	nt	nt	nt	nt	1
COc1cc(CNc2ncnc3c2ncn3[C@H]2CN(Cc3ccc(-c4ccccc4)cc3)C[C@@H](CO)O2)cc(OC)c1OC	35	nt	48	10	32	94*
COc1cnc(-c2ccccn2)nc1N(C)C	-1	34	89*	2	21	12
COc1ccc(CNC(=O)C[C@H]2C[C@@H]3c4cc(NS(=O)(=O)c5ccc(F)cc5)ccc4O[C@@H]3[C@@H](CO)O2)cc1	-1	nt	nt	nt	nt	nt
NC(=O)c1ccsc1NC(=O)CN1CCN(S(=O)(=O)c2ccccc2C(F)(F)F)CC1	12	0	18	4	61*	17
COc1ccc(S(=O)(=O)N[C@@H]2CC[C@@H](CC(=O)NCCc3ccncc3)O[C@@H]2CO)cc1	0	nt	nt	nt	nt	-17
C[C@@H]1CCCCO[C@@H](CN(C)C(=O)Nc2ccccc2)[C@H](C)CN([C@@H](C)CO)C(=O)c2cc(NC(=O)CCC(F)(F)F)ccc2O1	-9	nt	nt	nt	nt	-31
Nc1cc(N)c(OCC(F)(F)F)cc1OCC(F)(F)F	nt	65*	5	8	-2	nt
COC(=O)C1=C(C)N(Cc2cccc(C(F)(F)F)c2)C(=NCc2cc(OC)c(OC)c(OC)c2)NC1c1cccc(C(F)(F)F)c1 (stereo not given)	45	nt	nt	nt	nt	85*
Cc1noc(C)c1S(=O)(=O)Nc1ccc2c(c1)CC(=O)N([C@@H](C)CO)C[C@@H](C)[C@H](CN(C)Cc1ccc(Cl)c(Cl)c1)O2	17	nt	nt	nt	nt	88*
